Only some compounds are listed: those with a hit (about 5.7% of all), similar ones and a draw of the others.
GLP1R cytotox: qHTS of GLP-1 Receptor Inverse Agonists: Cytotox Screen; 0.13% of 410,000 active; Potency, µM (doses to about 38.3 µM), inactives show at the highest dose activity change, negative = inhibition, most hits filed as inhibitors; HEK293 cAMP-luciferase reporter cells, luminescence, 24 h; AID 624418, 2012;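 further: loss of luciferase light is scored as toxicity; potency means the concentration at half of the fitted maximal effect; on the % scale 0 is the no-effect control and ±100 the full control effect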
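Step one: seed cells (200 cells/uL, DMEM with 10% Nu serum, 1% pen-strep). Step two: 12-hour incubation at 37 deg C. Step three: pin 23 nL compound, incubate 24 hr. Step four: add luciferase reagent, read luminescence 12 min later.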
DRD3 antagonist: qHTS of D3 Dopamine Receptor Antagonist: qHTS. D(3) dopamine receptor (Homo sapiens), P35462. D3R cells, DiscoveRx beta-arrestin luminescence, antagonist mode; hits give low values. max response, negative = inhibition, %. 2.5% of 360,000 active. AID 652054, 2013; in the data active means max response below about -50%; inconclusive means no clear call, values can overlap the other calls; further: on the % scale 0 is the no-effect control and ±100 the full control effect
Target sequence (P35462 whole entry, looked up): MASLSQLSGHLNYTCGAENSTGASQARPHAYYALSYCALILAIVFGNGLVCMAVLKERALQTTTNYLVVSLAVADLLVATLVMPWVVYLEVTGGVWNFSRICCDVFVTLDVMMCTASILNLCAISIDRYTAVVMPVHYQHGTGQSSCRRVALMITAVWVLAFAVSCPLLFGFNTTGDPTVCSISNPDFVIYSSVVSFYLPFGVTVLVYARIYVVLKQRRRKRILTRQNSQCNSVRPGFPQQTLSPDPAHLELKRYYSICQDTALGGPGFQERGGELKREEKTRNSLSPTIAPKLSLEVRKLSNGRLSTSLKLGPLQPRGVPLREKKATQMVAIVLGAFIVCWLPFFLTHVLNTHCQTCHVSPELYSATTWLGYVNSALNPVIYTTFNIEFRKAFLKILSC
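Cells plated overnight at 1500 cells/well, then exposed to library compounds with dopamine controls for 90 minutes at 37 degrees C. DiscoveRx reagent added for 30–60 minutes at room temperature; luminescence read, quantitative HTS format.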
GLP-1R agonist: qHTS of GLP-1 Receptor Agonists | 0.007% of 380,000 active | HEK293 GLP-1R CRE-luciferase, luminescence, 4-6 h; cells express a hypersensitive GLP-1R form | Glucagon-like peptide 1 receptor (Homo sapiens), P43220 | Potency, µM (titrated, usually from 45.6 µM), for the others: top-dose activation, hits mostly activators; further: potency means the concentration at half of the fitted maximal effect; % of control where 0% means no effect
ClpP mod: qHTS Assay for Activators of ClpP. purified B. subtilis ClpP, FRET peptide cleavage, 20 min. 1.9% of 340,000 active. ATP-dependent Clp protease proteolytic subunit (Bacillus subtilis (strain 168)), P80244. Potency, µM (titrated, usually from 57.5 µM), for inactives: top-dose activity change, negative = active; active means well fitted falling curve with a large enough effect; inconclusive means small, poorly fitted or top-dose-only effect; inactive means no such curve, though single readings can be large or run the other way; further: potency means the concentration at half of the fitted maximal effect; the source files actives as falling curves though it sought activators and does not explain the sign; nearly all actives have a fitted effect of over 65% in size
Target sequence (P80244 whole entry, looked up): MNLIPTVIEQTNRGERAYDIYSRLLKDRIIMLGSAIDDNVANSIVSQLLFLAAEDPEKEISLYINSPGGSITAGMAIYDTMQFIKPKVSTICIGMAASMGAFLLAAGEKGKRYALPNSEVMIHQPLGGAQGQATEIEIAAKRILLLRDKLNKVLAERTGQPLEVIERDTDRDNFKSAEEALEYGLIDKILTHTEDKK
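Purified B. subtilis ClpP, 10 microg/mL final in Tris/HCl pH8 with KCl, BSA, glycerol and Tween-20, cleaved an Abz/nitrotyrosine-quenched decapeptide. Fluorescence (ex 320, em 430) was read at 0 and 20 min at room temperature. Delta was normalized to 5.8 microM ADEP and DMSO/no-enzyme controls.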
GLP-1R inv ag: qHTS of GLP-1 Receptor Inverse Agonists (Inhibition Mode); Potency, µM (doses to about 38.3 µM), inactives show at the highest dose activity change, negative = inhibition, most hits filed as inhibitors; Glucagon-like peptide 1 receptor (Homo sapiens), P43220; 1.6% of 410,000 active; AID 624417, 2012; HEK293 GLP-1R CRE-luciferase, luminescence, 24 h; GLP-1R form is constitutively active; further: potency means the concentration at half of the fitted maximal effect; on the % scale 0 is the no-effect control and ±100 the full control effect; nearly all actives have a fitted effect of over 55% in size
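Inverse agonism was detected as reduced cAMP-driven luciferase luminescence after 24 h compound treatment. The cells were HEK293 clones expressing constitutively active human GLP-1R with the reporter. Reporter-only and GPR119 cell lines served as counterscreen controls.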
DRD3 agonist: qHTS of D3 Dopamine Receptor Agonist: qHTS; D(3) dopamine receptor (Homo sapiens), P35462; D3R DiscoveRx beta-arrestin cells, luminescence, 90 min; max activation, %; 0.58% of 410,000 active; in the data active means max activation above about 30%; further: 0% is about no effect
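Agonist-mode cell screen: cells plated at 1500/well and incubated overnight at 37 °C, then exposed to library compounds for 90 min at 37 °C. Detection reagent was added for 30–60 min at room temperature, and luminescence was read.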
Active calls of the source: *; ? = inconclusive; nt = not tested or not shown; ! = not confirmed by another sample. Unless noted, the call rests on the fitted dose curve; in most records, active means well fitted curve in the direction sought with a large enough effect; inconclusive means small, poorly fitted or top-dose-only effect, or another doubt; inactive means no such curve, though single readings can be large; an effect the other way counts as inactive or inconclusive.

SMILES | GLP1R cytotox | DRD3 antagonist | GLP-1R agonist | ClpP mod | GLP-1R inv ag | DRD3 agonist
O=C(COc1ccccc1C(=O)Nc1ccccc1)Nc1cccc(Br)c1 | nt | nt | nt | -23% | nt | nt
C[C@H](NC(=O)c1nc[nH]c1C(=O)NC(c1ccccc1)c1ccccc1)C(=O)OC(C)(C)C | 0% | -56* | 2% | 4% | 5.6µM* | 0
CCN(C[C@H]1N[C@@](CC)(C(=O)OC)[C@H]2C(=O)N(Cc3ccccc3)C(=O)[C@@H]12)C(=O)c1ccc(C)cc1 | -10% | 82 | -3% | 0% | -24% | 55*
O=C(CN(Cc1ccco1)Cc1ccco1)Nc1cc(S(=O)(=O)N2CCCCC2)ccc1Cl | -3% | 36 | -3% | 1% | 10µM* | 7
O=C(Cc1ccc(NC(=O)C2CCN(C(=O)C3CC3)CC2)cc1)Nc1ccc(C(=O)N2CCOCC2)cc1 | 6% | 0 | 15% | 0% | 10% | 1
COc1cc2c(cc1OC)CN(Cc1ccc(C)cc1)CC2 | 10% | -80* | -1% | ? | -19% | -10
O/N=C/CCn1c(=S)sc2ccccc21 | 4% | -51* | -3% | 0% | -5% | -8
CCOC(=O)c1ccc(Nc2nc(N)c3cc(OC)c(OC)cc3n2)cc1 | ? | 29 | 28% | 32µM*! | ? | -8
CCCCN(CC)CCCNC(=O)Nc1sc2nc3n(c(=O)c2c1C)CCC(C)CC3 (stereo not given) | -5% | nt | nt | -7% | 10µM* | -31
COc1ccc(CN2C(=O)C(CC(C)C)Nc3ncnc(N4CCN(c5ccccn5)CC4)c32)cc1 (stereo not given) | 0% | -29 | 6% | -7% | ? | -31
CCOC(=O)c1cnc2c(ccc3ccccc32)c1NCCO | -7% | 20 | 8% | 28µM* | -12% | 2
Cc1cc2c(cc1NS(=O)(=O)c1ccc(F)cc1)n(C)c(=O)c(=O)n2C | 0% | nt | 0% | -2% | 3% | 2
COc1ccc(CCNC(=O)Cc2c(C)c3c(cc(C)c4c(C)coc43)oc2=O)cc1 | -4% | nt | nt | -12% | 8% | -4
CC(C)(C)c1ccccc1OCCCCN1CCCC1 | -15% | -68* | 2% | 1% | ? | -17
COc1ccc(-c2cc3cc4c(cc3cn2)OCO4)cc1 | ? | -15 | 3% | 14µM* | ? | -11
Cc1ccc2c(c1)-c1nc(-c3ccc4c(c3)NC(=O)CO4)cc(-c3ccc(Cl)cc3)c1CO2 | 2% | nt | 1% | ? | -4% | 1
COc1ccc(C(CNC(=O)c2cccc(S(=O)(=O)Nc3ccc(F)cc3)c2)N2CCCCC2)cc1 (stereo not given) | 12% | -72* | 1% | -2% | ? | -24
O=C(NCCC1=CCCCC1)c1cc(COc2c(F)cccc2F)on1 | -13% | -10 | 4% | -4% | ? | -3
COc1ccc(C(=O)N2CCN(C3CCCCC3)CC2)c(OC)c1 | 2% | -86* | -12% | -1% | -7% | -2
CCN(CC)S(=O)(=O)c1cc([N+](=O)[O-])ccc1NNC(=O)Nc1ccc(Cl)c(Cl)c1 | ? | -84* | -8% | 1% | 2.2µM* | -7
CC(=O)c1ccc(N2CCc3ccccc3C2)c([N+](=O)[O-])c1 | -19% | -1 | -2% | 2% | 3.2µM* | 4
CCN1CCN(C(CCc2ccccc2)C(=O)NC2CCCCC2)CC1 (stereo not given) | 0% | -73* | 1% | -3% | 11% | -14
Cc1ccccc1CCNC(=O)c1ccc2c(c1)c(C)c(C)n2C | 1% | nt | nt | -21% | ? | 5
O=C(NCc1ccccc1Cl)c1cnc2sc(N3CCOCC3)nn2c1=O | 3% | nt | nt | 4% | 3% | -14
COc1ccc(NC(=O)c2cc(-c3cc(F)ccc3OC(C)C)n[nH]2)cc1OC | -2% | -8 | 4% | 1% | ? | 8
SMILES | GLP1R cytotox | DRD3 antagonist | GLP-1R agonist | ClpP mod | GLP-1R inv ag | DRD3 agonist
C=CC[C@]12CC=CC(=O)[C@@]1(O)O[C@H](c1ccc(OC)c(OC)c1)[C@H]2C | -25% | ? | 0% | 2% | 11µM* | 4
CC(C)C[C@@H](C(=O)NCc1ccco1)N1C(=O)N2CCc3c([nH]c4ccccc34)[C@@]2(C)C1=O | 4% | -20 | -1% | -2% | 10µM* | -5
Cc1cc(C)cc(NC(=O)NCC(O)COc2ccc([N+](=O)[O-])cc2)c1 (stereo not given) | 2% | -13 | 12% | 1% | 8.9µM* | -10
CCC(=O)N1c2ccc(S(=O)(=O)CCC(=O)N3CCN(c4ccc(F)cc4)CC3)cc2CC1C (stereo not given) | -3% | nt | 0% | -1% | -18% | 3
CN(c1ccccc1)c1nc(C#N)nc(N2CCOCC2)n1 | nt | nt | nt | 2% | nt | nt
COc1cc(OC)c2c(=O)cc(-c3ccccc3)oc2c1 | 3% | -25 | 17% | -22% | 51% | 30
O=[N+]([O-])c1cc(-c2nc(-c3ccccc3)no2)ccc1NCCc1ccccc1 | -3% | nt | nt | 1% | 14% | 7
O=C(NCc1cccs1)c1cnc2ccccn2c1=O | 5% | -10 | 7% | 25µM* | 8% | -5
COc1cc(CN2C[C@@H](CO)O[C@@H](n3cnc4c(NCc5ccco5)ncnc43)C2)cc(OC)c1OC | -7% | 4 | -3% | 0% | 9% | 1
CSc1nnc(-c2sc(-c3ccccc3)nc2C)n1C | 7% | -14 | -2% | 25µM* | 0% | 16
Cc1ccc(S(=O)(=O)N2[C@@H](c3ccc(C(C)(C)C)cc3)C(C(=O)O)=CC[C@H]2c2ccc(Cl)cc2)cc1 | -25% | -11 | -3% | 0% | ? | 10
COc1ccc(CNC(=O)c2cc3cc(S(=O)(=O)N4CCCCC4)ccc3n2C)c(OC)c1 | 0% | nt | nt | ? | -4% | 0
COc1cc2c(cc1O)CC[C@@H]1[C@@H]2CC[C@]2(C)[C@@H](O)CC[C@@H]12 | -28% | 4 | -1% | 1% | 11µM* | 0
COC(=O)c1ccc(CSc2nc3c(cnn3-c3ccc(F)cc3)c(=O)[nH]2)o1 | 0% | 27 | 8% | -1% | 75% | 32*
COc1ccc(-n2nc(C(=O)N3CCN(c4ccccc4OC)CC3)c3c4ccccc4n(C)c3c2=O)cc1 | -8% | nt | nt | -4% | 9% | 7

Source: PubChem
